Many of the other results were omitted from the sample, so hits are more common in it than they were.
Pf Dd2 growth = inhibitors of Plasmodium falciparum Dd2 growth; P. falciparum Dd2 growth, SYBR Green, 72 h; Potency, µM (highest dose often 28.9 µM), without a hit: at the top dose activity, negative = inhibition, actives largely listed as inhibitors; 4.3% of 120,000 active; AID 1347417; active = well fitted inhibition curve with a large enough effect;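 also: plate controls were DMSO vehicle for no effect and reference drug for full effect; nearly all actives have a fitted effect of over 65% in size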
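Infected erythrocytes (Dd2, 0.3% parasitemia, 2.5% hematocrit final) are added to compound in RPMI-1640/Albumax II medium, grown 72 h at 37C in low oxygen, then lysed with saponin/Triton-X containing SYBR Green and read by fluorescence.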
Active calls of the source: *; i = inactive; [ ] = another dose, or the depositor's remark. Potency is read from the fitted curve at half-maximal effect.

SMILES | Pf Dd2 growth
CCC[C@H]1C[C@H]1C(=O)NCc1cc2c(nc1OC)CN(C1CCCC1)C2=O | -15%
O=C1NCCN(C(=O)Cn2ncc3ccccc3c2=O)C1Cc1cnc[nH]1 (configuration not stated) | 0%
Cc1ccc(F)c(S(=O)(=O)NC[C@@H]2CCNC[C@H]2O)c1 | -3%
COC[C@@H]1CN(Cc2ccc(OC)c(OC)c2)C[C@H]1c1ccncc1 | -25%
Cc1cnccc1N1CCCN(C(=O)c2cccc(C3CCCNC3)c2)CC1 (configuration not stated) | -8%
Cc1ccc(N2CCN(S(=O)(=O)c3ccc4[nH]c5c(c4c3)CCCCC5)CC2)c(C)c1 | -14%
COC[C@H]1CCCN1[C@@H]1[C@H](O)[C@H](CO)O[C@@H]1CNS(=O)(=O)c1cccs1 | -13%
O=C(C1CC1)N1CCc2cc(Br)cc(S(=O)(=O)N3CCN(c4ccccc4)CC3)c21 | 21%
Cn1cc(CNC(=O)C[C@@H]2C[C@H]3O[C@H](CNC(=O)NC4CCCCC4)[C@@H](O)[C@H]3O2)cn1 | i
CCC(Sc1nc2ccccc2c2nc(CCn3cncc3C)nn12)C(=O)Nc1cccc(OC)c1 (configuration not stated) | 7.1µM*
COc1ccc(CCC(=O)NCc2cc3n(n2)CCN(C(=O)N(C)C)C3)cc1 | -11%
CC(C)c1noc(-c2cn(C3CCCN(C(=O)c4ccc(F)cc4)C3)nn2)n1 (configuration not stated) | i
CCN(CC)c1cc(CCC(=O)NCCN(C)C2CCCCC2)ccn1 | 1.6µM*
CCc1ccc2nc(N3CCN(C(=O)c4ccco4)CC3)sc2c1 | i
Cn1cccc1C(=O)N[C@@H](Cc1ccccc1)C(=O)N1CCCOCCNC(=O)CC1 | -17%
COc1cccc(OCc2nc3c(n2Cc2ccccc2)C(=O)N(Cc2cccc(Cl)c2)CCN3)c1 | 13µM*
CNC(=O)N1CCC(C2CCN(C(=O)c3cscn3)C2)CC1 (configuration not stated) | 1%
COc1ccc(C(=O)N2CCOC[C@H](Oc3ccc(C(F)(F)F)cn3)C2)cc1 | 5%[44.1 µM]
CN1CCN(c2ccc3ncc(Nc4ccc5c(c4)OCCO5)n3n2)CC1 | 7.9µM*
CC(=O)c1cccc(N2C(=O)[C@@H]3C[C@@H](NC(=O)c4ccncc4)CCN3C2=O)c1 | i
COc1ccc(-c2cnnn2-c2ccc(NC(=O)c3ccc(S(=O)(=O)N(C)C)cc3)cc2)cc1 | i
CCC(=O)N1CC(C(N)=O)C2(CCOCC2)C1 (configuration not stated) | 3%
COc1ccc(Cl)cc1NC(=O)Nc1c[nH]c(=O)[nH]c1=O | 37%
CCN(CC)c1cc(C)c2cc(NC(=O)/C=C/c3cc(OC)c(OC)c(OC)c3)ccc2n1 | 1.1µM*
Cc1ccc(-n2c(C3CCN(C(=O)Cc4c(F)cccc4Cl)CC3)n[nH]c2=O)cc1 | -15%
SMILES | Pf Dd2 growth
CC(=O)N[C@H]1CCN(CCC(=O)Nc2ccc(F)c(Cl)c2)C1 | -5%
O[C@@H]1CC(CNC2CCC2)(COc2ccc(C(F)(F)F)cn2)C[C@@H]1O (some centres not stated) | i
CN(C(=O)Cc1c[nH]c2ccccc12)C1CCc2nn(CC3CC3)c(=O)n2CC1 (configuration not stated) | -21%
CN(Cc1ccccc1)C(=O)CCc1ccnc(N2CCOCC2)c1 | 10%
Cc1ccc(-c2nc3ccc(Br)cn3c2Nc2ccc3c(c2)OCO3)o1 | -20%
Cc1cc(C(=O)N2CCCC(c3nc(-c4cccnc4)no3)CCNC(=O)CC2)n(C)n1 (configuration not stated) | 3%
N#Cc1ccc(CN2C[C@@H](NC(=O)c3cccnc3)C[C@H]2CO)cc1 | -20%
O=C(O)C[C@@H]1CCN(C(=O)Nc2ccc(OC(F)(F)F)cc2)C[C@@H]1CCN1C[C@@H]2C[C@H](C1)c1cccc(=O)n1C2 | i
COc1ccc(CN2C[C@H]3CN(Cc4cccc(OC(F)(F)F)c4)CCN3C2=O)cc1 | i
N#Cc1ccc(CN2CCC3(CC2)COCCN3C(=O)c2ccccc2)cc1 | -16%[44.1 µM]
Cc1cc(N)n(CC(=O)N2CCC(O)(CN3CCOCC3)C(C)(C)C2)n1 (configuration not stated) | -10%
CN(Cc1cccc(C(F)(F)F)c1)C(=O)Cc1ccc(F)cc1 | i
CC(C)(C)OC(=O)N1CCC(c2c(C(=O)N3CCOCC3)cnn2-c2ccccc2Cl)CC1 | -16%
Cc1cc(C)c(S(=O)(=O)NCCn2c(C)cnc2C2CCC2)cc1C | 3.5µM*
CC1(C)[C@H](Cc2cc(COc3ccccc3)on2)C[C@@H]1NC1CCC1 | 11µM*
CCOc1ccc(C(=O)OCc2cc(=O)n3nc(C4CC4)sc3n2)cc1 | -7%
Cn1c(=O)c2c(nc(SCC(=O)Nc3ccccc3)n2Cc2ccccc2F)n(C)c1=O | -2%
Cc1ccccc1S(=O)(=O)N1CCCC(Cc2noc(-c3cnccn3)n2)C1 (configuration not stated) | 22%
COc1ccc(-c2cc(N3CCC(NC(=O)c4ccc(F)cc4F)CC3)n[nH]2)cc1 | 1.3µM*
O=C(CCn1cnnn1)N1CCCC(CCc2cccc(C(F)(F)F)c2)C1 (configuration not stated) | -16%
COc1cc(NC(=O)O[C@@H]2CC[C@]3(C)C(CC[C@@H](O)[C@H]3CC(=O)N3CCCCC3)[C@]2(C)CO)cc(OC)c1OC (some centres not stated) | 5µM*
Cc1ccc2nc(-c3ccccn3)c(Nc3ccc(F)cc3)n2c1 | 4µM*
COCCn1cnc2ccc(OCc3ccc(Cl)cc3)nc2c1=O | 11µM*
CC(=O)N1CCC(OCCOc2ccccc2)CC1 | 94%
CC(=O)N1CCC(Cc2ncc(C)n2C(C)C)C1 (configuration not stated) | 3%
SMILES | Pf Dd2 growth
O=C(Cc1ccccn1)N1CCN(c2nc3ncccc3o2)CC1 | -16%[44.1 µM]
C#CCNC(=O)C[C@@H]1C[C@@H](C(C)C)[C@H](CNS(=O)(=O)c2cccc(C#N)c2)C=C1C | 11µM*
Cc1ccc(S(=O)(=O)c2cn(Cc3ccc(F)cc3)c3cc(N4CCCC4)c(F)cc3c2=O)cc1 | -13%
O=C(Nc1ccc(Br)c(F)c1)c1cnc(-c2ccccc2)nc1-c1ccncc1 | -15%
COc1ccc(OC)c(C2NC(=O)NC(C)=C2C(=O)Nc2cc(C)cc(C)c2)c1 (configuration not stated) | 8%
COc1ccc(S(=O)(=O)N2Cc3ccccc3CC2C(=O)Nc2cc(Cl)ccc2Cl)cc1 (configuration not stated) | 10µM*
Cc1cc(OCC(=O)c2ccc3c(c2)N(CC(=O)NCC2CC2)C(=O)CO3)ccc1Cl | -3%
O=C(NC[C@H]1O[C@@H](CO)[C@@H](O)[C@H]1N1CCOCC1)c1ccc(F)c(Cl)c1 | -15%[44.1 µM]
Cc1ccc(C(=O)Nc2ccc(-c3nnc4n3CCCC4)cc2)s1 | 5.6µM*
N#Cc1ccc(CN2CCn3c(nnc3-c3ccncc3)C2)cc1 | 1%

Bioassay records as filed in PubChem BioAssay.
